Experiment [1] addresses Retinoic acid receptor RXR-alpha (Homo sapiens) (UniProt P19793). As to the kind of experiment: qHTS assay to identify small molecule agonists of the RXR signaling pathway (AID 1159527; calls by dose curve; further: nearly all actives have a fitted effect of over 35% in size). The method in brief: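 GeneBLAzer RXR-alpha-UAS-bla HEK 293T cells in 2% charcoal-stripped FBS medium were exposed to compounds for 16 hr at 37 C in agonist mode. Beta-lactamase reporter read as 460/530 nm FRET ratio after 2 hr substrate loading.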
In general terms: qHTS replaces the single test concentration by a dilution series.

Experiment [2] in a line: qHTS assay to identify small molecule antagonists of the retinoid acid receptor (RAR) signaling pathway - cell viability counter screen (AID 1159551). Further: nearly all actives have a fitted effect of over 35% in size. The method in brief:
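ATP-based viability, C3RL4 cells, 6 h at 37 C with 1 uM final retinol co-added after compound; luminescence read 30 min post CellTiter-Glo, RT.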

Experiment [3] can be described thus: qHTS assay to identify small molecule agonists of the retinoic acid receptor (RAR) signaling pathway (AID 1159553). Further: potency means the concentration at half of the fitted maximal effect. The method in brief: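 Quantitative high-throughput format: the Tox21 10K library was tested on C3RL4 RARE-luciferase cells for 6 hr at 37 C and 5% CO2, with luminescence measured after a 30 min room-temperature reagent step.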
A short description of experiment [4]: qHTS assay to identify small molecule antagonists of the estrogen related receptor (ERR) signaling pathway from Tox21 library - cell viability counter screen (AID 1224834). Further: nearly all actives have a fitted effect of over 30% in size. Further: potency means the concentration at half of the fitted maximal effect. The method, boiled down:
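Compounds in DMSO were pinned onto ERR cells that had been incubated for 6 h, and the plates were held at 37 C for 17.5 h. CellTiter-Fluor reagent was then added and fluorescence was measured after 30 min.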

Experiment [5] has as its target Luciferin 4-monooxygenase (Photinus pyralis) (UniProt P08659). As to the kind of experiment: qHTS assay to identify small molecule inhibitors of firefly luciferase (AID 1224835). Further: nearly all actives have a fitted effect of over 25% in size. Further: potency means the concentration at half of the fitted maximal effect. On activity change, negative = inhibition: series mostly up to about 120 µM. The method, boiled down: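 Biochemical qHTS: compounds run as interplate titrations against purified firefly enzyme, with D-luciferin and ATP each at its KM concentration. Light output recorded by CCD imaging.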

Experiment [6] is described as follows: qHTS assay to identify small molecule agonists of the constitutive androstane receptor (CAR) signaling pathway - cell viability counter screen (AID 1224836). Further: nearly all actives have a fitted effect of over 45% in size. Further: potency means the concentration at half of the fitted maximal effect. On viability change, negative = cytotoxic: series mostly up to about 92 µM. The method, boiled down:
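HepG2 cells stably carrying hCAR and a CYP2B6-2.2kb reporter; 15-concentration compounds plus PK11195 (final 0.75 uM), 23 hr at 37 C/5% CO2. Viability read by CellTiter-Fluor fluorescence.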

Experiment [7] can be described thus: qHTS assay to identify small molecule antagonists of the constitutive androstane receptor (CAR) signaling pathway - cell viability counter screen (AID 1224837). Further: nearly all actives have a fitted effect of over 45% in size. Further: potency means the concentration at half of the fitted maximal effect. On activity change, negative = cytotoxicity: series mostly up to about 92 µM. The method, boiled down: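 Cells are seeded, rested 4 hr at 37 C/5% CO2, dosed with compound (15-point series) and 50 nM CITCO, incubated a further 23 hr, and then CellTiter-Fluor reagent is added before fluorescence is read. The line is HepG2 with stable hCAR and CYP2B6-2.2kb.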

Experiment [8] can be described thus: qHTS assay to identify small molecule antagonists of the estrogen related receptor signaling pathway with the pleiotropic PPARgamma coactivator (PGC) from Tox21 10K library - cell viability counter screen (AID 1224840; active means well fitted cell-killing curve with a large enough effect in the repeat runs, not every such curve was filed as active; further: nearly all actives have a fitted effect of over 40% in size). The method in brief:
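Cell viability is measured by CellTiter-Fluor fluorescence in PGC/ERR cells that receive compounds after a 6-hour attachment period and are then incubated 17.5 hours at 37 C.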

Experiment [9] in a line: qHTS assay to identify small molecule antagonists of the estrogen related receptor signaling pathway with the pleiotropic PPARgamma coactivator (PGC) from Tox21 10K library (AID 1224841; call rule not given here; further: series mostly up to about 92 µM; actives are mostly falling curves and most rising ones were filed inactive; nearly all actives have a fitted effect of over 50% in size). The method, boiled down:
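Cells stably carrying the PGC/ERR reporter, seeded at 2,000 per well, received pin-transferred compounds 6 h post-plating. Exposure lasted 18 h at 37 C. Signal: One-Glo luminescence.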

Experiment [10] is described as follows: qHTS assay to identify small molecule agonists of the estrogen related receptor signaling pathway with the pleiotropic PPARgamma coactivator (PGC) from Tox21 10K library (AID 1224842). Further: nearly all actives have a fitted effect of over 15% in size. The method, boiled down: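 PGC/ERR reporter cell line, 2,000 cells per well, incubated 6 h at 37 C before 23 nL compound in DMSO was added. After 18 h at 37 C, One-Glo luminescence read following 30 min at room temperature.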

Experiment [11] in a line: qHTS assay to identify small molecule agonists of the RXR signaling pathway - cell viability counter screen (AID 1159529). Further: series mostly up to about 77 µM; nearly all actives have a fitted effect of over 50% in size. The method in brief:
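RXR-alpha-UAS-bla HEK 293T cells in medium with 2% charcoal-stripped FBS were pre-incubated 5 hr, then compound-treated 16 hr at 37 C. Viability was read by CellTiter-Glo luminescence in the same wells as the beta-lactamase assay, with tetraoctyl ammonium bromide as positive control.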

Experiment [12] deals with Nuclear receptor subfamily 1 group I member 3 (Homo sapiens) (UniProt Q14994). Nature of the experiment: qHTS assay to identify small molecule antagonists of the constitutive androstane receptor (CAR) signaling pathway (AID 1224838).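 Further: HepG2 cells stably expressing hCAR with CYP2B6 luciferase reporter stimulated by CITCO; nearly all actives have a fitted effect of over 40% in size.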 The method, boiled down: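 Luminescence from a CYP2B6-2.2kb promoter reporter in hCAR-expressing HepG2 cells reflects CAR signaling. Cells received compounds at 15 concentrations and 50 nM CITCO (final), then incubated 24 h at 37 C/5% CO2.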

Experiment [13] shares this target. Nature of the experiment: qHTS assay to identify small molecule agonists of the constitutive androstane receptor (CAR) signaling pathway (AID 1224839). Further: nearly all actives have a fitted effect of over 15% in size. Further: potency means the concentration at half of the fitted maximal effect. On activation: series mostly up to about 92 µM. The method, boiled down: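 HepG2 cells stably co-transfected with hCAR and a CYP2B6-2.2kb luciferase reporter; compounds at 15 concentrations with 0.75 uM PK11195 present. After 24 hr at 37 C, luciferase read by ONE-Glo luminescence.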

Experiment [14] can be described thus: qHTS assay to identify small molecule antagonists of the retinoic acid receptor (RAR) signaling pathway (AID 1159552; further: nearly all actives have a fitted effect of over 50% in size). The method, boiled down:
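Retinol signaling pathway inhibitors screened in C3RL4 RARE-luciferase reporter cells seeded overnight at 37 C, then compounds added with 1 uM (final) retinol as pathway substrate. After 6 hr at 37 C, luciferase luminescence read after 30 min at room temperature.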

The nature of experiment [15]: qHTS assay to identify small molecule antagonists of the estrogen related receptor (ERR) signaling pathway - cell viability counter screen (AID 1224818).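 Further: series mostly up to about 46 µM; viability measured after 17.5 h of compound exposure.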 The method, boiled down: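 Quantitative high-throughput viability counter screen in ERR cells. Compounds (DMSO) incubated 17.5 h at 37 C; read-out was CellTiter-Fluor fluorescence.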
Experiment [16] is described as follows: qHTS assay to identify small molecule antagonists of the estrogen related receptor signaling pathway with the pleiotropic PPARgamma coactivator (PGC) cell viability counter screen (AID 1224822; further: series mostly up to about 46 µM). The method in brief: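 Cytotoxicity in the PGC/ERR cell line is assessed with CellTiter-Fluor, read as fluorescence intensity 30 min after reagent addition, following 17.5 h compound treatment at 37 C.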

The source of these data is PubChem BioAssay (Tox21).

Inconclusive results are not listed. Values without a mark were called inactive. Calls of active or inactive are those of the source. Unless noted, the call rests on the fitted dose curve; in most records, active means well fitted curve in the direction sought with a large enough effect in the repeat runs; inconclusive means weak or mixed curves; inactive means no such curve, though single readings can be large; an effect the other way counts as inactive or inconclusive.
On the % scale 0 is the no-effect control and ±100 the full control effect.

Chain of Retinoic acid receptor RXR-alpha (Homo sapiens) (P19793 whole entry, looked up): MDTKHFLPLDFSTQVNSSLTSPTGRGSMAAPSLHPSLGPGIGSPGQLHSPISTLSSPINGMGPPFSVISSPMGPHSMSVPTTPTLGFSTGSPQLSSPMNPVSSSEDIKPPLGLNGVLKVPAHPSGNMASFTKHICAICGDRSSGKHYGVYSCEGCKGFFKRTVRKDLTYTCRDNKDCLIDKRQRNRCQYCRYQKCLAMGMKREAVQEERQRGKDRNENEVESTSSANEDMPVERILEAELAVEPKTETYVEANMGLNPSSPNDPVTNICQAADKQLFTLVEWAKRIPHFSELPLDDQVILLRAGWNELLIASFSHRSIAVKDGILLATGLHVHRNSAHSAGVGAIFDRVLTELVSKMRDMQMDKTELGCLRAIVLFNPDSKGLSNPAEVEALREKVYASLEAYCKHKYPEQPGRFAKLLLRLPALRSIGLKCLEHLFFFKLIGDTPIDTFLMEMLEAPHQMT
Chain of Luciferin 4-monooxygenase (Photinus pyralis) (P08659 whole entry, looked up): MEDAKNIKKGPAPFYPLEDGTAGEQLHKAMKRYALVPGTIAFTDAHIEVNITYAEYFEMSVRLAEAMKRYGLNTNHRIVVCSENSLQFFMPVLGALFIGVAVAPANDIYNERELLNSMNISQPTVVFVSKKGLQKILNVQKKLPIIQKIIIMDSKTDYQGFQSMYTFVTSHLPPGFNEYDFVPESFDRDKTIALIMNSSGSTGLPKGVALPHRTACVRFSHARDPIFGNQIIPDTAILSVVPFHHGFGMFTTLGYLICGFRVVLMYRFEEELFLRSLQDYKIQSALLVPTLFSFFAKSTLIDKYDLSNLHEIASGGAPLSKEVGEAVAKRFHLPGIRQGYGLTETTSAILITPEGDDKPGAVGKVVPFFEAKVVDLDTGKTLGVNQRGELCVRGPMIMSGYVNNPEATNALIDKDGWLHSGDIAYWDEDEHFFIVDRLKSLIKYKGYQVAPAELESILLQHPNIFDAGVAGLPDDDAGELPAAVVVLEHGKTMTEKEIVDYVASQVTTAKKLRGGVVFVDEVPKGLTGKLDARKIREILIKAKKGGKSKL
Chain of Nuclear receptor subfamily 1 group I member 3 (Homo sapiens) (Q14994 whole entry, looked up): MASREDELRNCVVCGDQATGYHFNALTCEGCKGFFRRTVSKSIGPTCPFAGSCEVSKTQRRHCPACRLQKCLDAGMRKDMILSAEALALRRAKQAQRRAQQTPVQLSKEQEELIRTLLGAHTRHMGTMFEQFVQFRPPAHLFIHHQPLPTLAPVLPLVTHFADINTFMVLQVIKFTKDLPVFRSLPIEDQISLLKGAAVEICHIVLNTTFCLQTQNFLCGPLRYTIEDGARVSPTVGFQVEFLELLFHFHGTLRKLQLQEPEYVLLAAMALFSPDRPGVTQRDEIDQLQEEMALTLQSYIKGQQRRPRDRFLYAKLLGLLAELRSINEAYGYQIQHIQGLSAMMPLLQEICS

Turning to `CC[C@H]1OC(=O)[C@H](C)[C@@H](O[C@H]2C[C@@](C)(OC)[C@@H](O)[C@H](C)O2)[C@H](C)[C@@H](O[C@@H]2O[C@H](C)C[C@H](N(C)C)[C@H]2O)[C@](C)(O)C[C@@H](C)/C(=N\OCOCCOC)[C@H](C)[C@@H](O)[C@]1(C)O`, the Potency entry in [1], in [2], in experiment [3], in experiment [5], in experiment [8] and in experiment [9] was “inactive” in each case. Moreover, the Potency result in [10] is “inactive”. The Potency in experiment [4] was 14.3 µM (active); in experiment [6], 25.5 µM (active); in experiment [7] it was 14.3 µM (active).

With `O=C(O)CN1C(=O)c2cccc3cccc(c23)C1=O`, the Potency entry in experiment [1], in experiment [11], in experiment [2], in experiment [4], in experiment [5] and in experiment [7] was “inactive” in each case. Further, the Potency result in experiment [12], in experiment [13], in experiment [8], in experiment [9] and in [10] was “inactive” in each case.

As to `CCCCCCCCCCCCCOC(=O)CCSCCC(=O)OCCCCCCCCCCCCC`, the results for the activation in experiment [1] and in experiment [13] were 4.41% [at 15.8 µM] and -0.548% [at 19 µM], respectively. Further, the activity change, negative = cytotoxicity in [2] was 3.2% [at 19 µM]; in experiment [7], -3.13% [at 19 µM]. Also, the activity, negative = inhibition was -11.1% [at 19 µM] in experiment [14] and 5.4% [at 19 µM] in experiment [12]. The Potency entry in experiment [3] was “inactive”. Also, the viability change, negative = cytotoxic in experiment [4] is -0.449% [at 19 µM]; in experiment [6], -3.39% [at 19 µM]. Besides, in [5], the activity change, negative = inhibition is -2.08% [at 23.6 µM].

As for `Nc1ccc(N=Nc2ccc(N)cc2)cc1`, the Potency entry in experiment [1], in experiment [2], in [14] and in [12] was “inactive” in each case. Further, the results for the Potency in experiment [3], in experiment [4] and in [5] were 0.863 µM (active), 27.3 µM (active) and 4.48 µM (active), respectively.

As for `CC(CO)(CO)C(=O)O`, the Potency entry in experiment [1], in experiment [11], in experiment [2], in experiment [5], in [6] and in experiment [7] was “inactive” each time. Besides, the Potency entry in experiment [12], in [13], in [8], in experiment [9] and in experiment [10] was “inactive” each time.

Turning to `CCN(CC)CCOC(=O)C(c1ccccc1)c1ccccc1`, the Potency entry in [1], in experiment [2], in experiment [14], in [3], in experiment [4] and in experiment [5] was “inactive” in each case. Moreover, the Potency result in experiment [6], in [7], in [12], in experiment [13] and in experiment [8] was “inactive” throughout.

As for `CSSc1ccoc1C`, the Potency entry in experiment [1], in experiment [2], in experiment [14], in experiment [4], in experiment [5] and in experiment [6] was “inactive” throughout. The Potency result in experiment [7], in [12], in [13] and in [8] was “inactive” each time. In addition, the Potency in [3] was 0.0431 µM (active).

Turning to `CC(=O)NNC(C)=O`, the Potency result in experiment [1], in experiment [2], in experiment [14], in [3], in experiment [5] and in experiment [6] was “inactive” throughout. Further, the Potency result in experiment [7], in experiment [8], in experiment [9] and in [10] was “inactive” in each case.

With `Nc1nc2ccc(OC(F)(F)F)cc2s1`, the Potency result in experiment [1], in experiment [2], in [14], in experiment [6], in [7] and in experiment [12] was “inactive” throughout. In addition, the Potency entry in [8] was “inactive”. The Potency in experiment [3] is 9.44 µM (active); in [5] it was 24.5 µM (active); in experiment [13], 11.9 µM (active). Also, the result in experiment [15] and in experiment [16] was inactive.

Regarding `O=C(c1ccccc1)C1CCC1`, the Potency result in [1], in [2], in experiment [14], in experiment [4], in experiment [5] and in experiment [6] was “inactive” each time. Further, the Potency entry in experiment [7], in experiment [12] and in experiment [8] was “inactive” each time.
